# Screening data: PubChem, National Center for Advancing Translational Sciences (NCATS)
# An excerpt weighted towards active compounds, which were near 9.3% of everything screened.
# NPC1 promoter act: activators of NPC1 promoter. Potency, µM (series often up to 9.22 µM), for inactives: top-dose activation, most hits filed as activators. 2.4% of 320,000 active. Huh7 NPC1 promoter luciferase reporter, 24 h; note: % of control where 0% means no effect; nearly all actives have a fitted effect of over 60% in size
#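 Huh7 reporter cells (NPC1 promoter driving luciferase) are dosed with compound for 24 h at 37 °C, 5% CO2; luciferase detection reagent is then added and luminescence measured after 10 min at ambient temperature.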
# Rab9 prom act: activates the Rab9 promoter; Huh7 Rab9 promoter-luciferase reporter, luminescence, 24 h; 2.8% of 320,000 active; Potency, µM (top dose mostly 9.22 µM), inactives show top-dose activation, negative = inhibition, actives largely listed as activators; note: % of control where 0% means no effect; nearly all actives have a fitted effect of over 60% in size
#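 Huh7 cells stably carrying a Rab9 promoter-luciferase reporter, 1500 cells per well in OP-MEM I with 10% FBS, treated with compound 24 hours at 37C. Luciferase activity read by luminescence after 10 minutes with Amplite reagent.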
# ELG1 repair inh: inhibitors of ELG1-dependent DNA repair in HEK293T cells; HEK293T ELG1-luciferase reporter, luminescence, 16 h; DNA damage induced by 5-fluorouridine; AID 504467; Potency, µM (doses to about 46.1 µM), for inactives: at the top dose activity change, negative = inhibition, most hits filed as inhibitors; 2.3% of 330,000 active; note: % is set by controls: 0 for no effect and ±100 for the full control effect; nearly all actives have a fitted effect of over 55% in size
#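 Luminescence from the luciferase reporter, measured 30 min after ONE-Glo reagent at room temperature, was the read-out. Beforehand, 2,000 cells per well were exposed for 16 hr at 37 °C to 5-fluorouridine together with compound or vehicle.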
# ELG1 genotox: induces genotoxicity in HEK293T cells with luciferase-tagged ELG1; HEK293T ELG1-luciferase reporter, luminescence, 16 h; Potency, µM (top dose mostly 46 µM), for inactives: at the top dose activity change, positive = activation, hits mostly activators; 1.3% of 330,000 active; AID 504466; note: % of control where 0% means no effect; nearly all actives have a fitted effect of over 60% in size
#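 HEK293T cells expressing luciferase-tagged ELG1 were treated with compound or DMSO for 16 hr at 37°C. Luciferase activity was then read after 30 min with ONE-Glo at room temperature; rising signal flags genetic stress.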
# FLuc modulator: counter-screen for miR-21 project: firefly luciferase inhibitors or activators. Potency, µM (titrated, usually from 57.5 µM), for inactives: at the highest dose activity change, negative = inhibition, hits mostly inhibitors. AID 588342. purified FLuc, Km substrates, luminescence inhibition. 6.9% of 360,000 active;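 note: plate controls were vehicle for no effect and reference inhibitor for full effect; nearly all actives have a fitted effect of over 55% in size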
# Target sequence (P08659 whole entry, looked up): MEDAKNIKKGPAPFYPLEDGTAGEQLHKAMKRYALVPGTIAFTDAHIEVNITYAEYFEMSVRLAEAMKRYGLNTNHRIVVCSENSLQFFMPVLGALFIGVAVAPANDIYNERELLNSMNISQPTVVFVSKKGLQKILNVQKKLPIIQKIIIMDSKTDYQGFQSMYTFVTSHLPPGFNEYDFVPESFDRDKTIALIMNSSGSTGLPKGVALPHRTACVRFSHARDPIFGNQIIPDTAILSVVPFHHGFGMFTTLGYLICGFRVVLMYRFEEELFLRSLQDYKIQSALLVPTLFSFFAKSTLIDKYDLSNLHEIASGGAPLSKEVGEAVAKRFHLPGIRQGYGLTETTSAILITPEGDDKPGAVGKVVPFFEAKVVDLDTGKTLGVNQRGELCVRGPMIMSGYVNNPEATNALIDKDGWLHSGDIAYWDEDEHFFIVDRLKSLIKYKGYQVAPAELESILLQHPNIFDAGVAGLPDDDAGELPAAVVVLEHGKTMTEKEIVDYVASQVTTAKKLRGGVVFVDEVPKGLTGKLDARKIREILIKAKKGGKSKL
#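 Purified P. pyralis luciferase (10nM final) with 10uM D-luciferin and 10uM ATP (Km levels) in 50mM Tris acetate pH 7.5, 10mM Mg acetate, 0.01% Tween-20, 0.05% BSA; qHTS 6-point titration, ~60 µM downward; luminescence read.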
# SMN2 splice up: enhancers of SMN2 splice variant expression; 2.8% of 210,000 active; Potency, µM (titrated, usually from 46.1 µM), inactives show at the top dose activity change, positive = activation, usual class: activators; HEK293 SMN2-luciferase splicing reporter, luminescence, 30-36 h; note: % of control where 0% means no effect; nearly all actives have a fitted effect of over 55% in size
#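 HEK293 cells carry an SMN2 […]–luciferase reporter in which exon 7 inclusion puts luciferase in frame. Cells were plated 10-12 h before compound addition, then incubated 30-36 h at 37C. ONE-Glo luminescence was read; sodium butyrate at 4.5 mM final served as control.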
# The depositor's hits bear a star; ? = inconclusive; · = no result given; [ ] = remark or other dose. Calls come from the whole dose curve; as a rule, active = well fitted curve in the direction sought with a large enough effect; inconclusive = small, poorly fitted or top-dose-only effect, or another doubt; inactive = no such curve, though single readings can be large; an effect the other way counts as inactive or inconclusive. Potency is the fitted concentration of half-maximal effect.
SMILES,NPC1 promoter act,Rab9 prom act,ELG1 repair inh,ELG1 genotox,FLuc modulator,SMN2 splice up
CCOC(=O)Nc1ccc2c(CN3CCN(S(=O)(=O)c4ccc(C(C)C)cc4)CC3)cc(=O)oc2c1,0.8%,-0.3%,2.7%,1.0%,4.2%,·
CCCc1ccc(C(=O)O/N=C(\N)c2ccccn2)cc1,-20.4%,-22.2%,?,0.411µM*,0.0675µM*,·
O=C(c1c(F)cccc1F)N1CCC(n2nnc3cc(C(F)(F)F)ccc32)CC1,-8.5%,-12.8%,?,-5.9%,-0.9%,·
CCCCOC(=O)c1ccc(O)cc1,1.0%,0.9%,?,8.2%,?,?
CCc1ccc(C(=O)/C=C/c2cnn(C)c2C)s1,3.98µM*,3.55µM*,?,13µM*,0.601µM*,12.6µM*
COc1ccccc1NC(=O)c1ncn(-c2ccccc2)n1,·,·,·,·,?,11.2µM*
Cc1cccc(C2CC(c3ccccc3)Nc3ncnn32)c1 (stereo not given),0.3%,-6.7%,-5.1%,0.1%,1.8%,5.7%
Cc1c(C(=O)Nc2cccc([N+](=O)[O-])c2)csc1-c1ccccc1,0.708µM*,1.26µM*,?,?,0.849µM*,28.2µM*
COc1ccccc1NC(=O)C(=O)Nc1ccccn1,3.98µM*,3.16µM*,?,?,8.49µM*,15.8µM*
O=C(Nc1ccc2nsnc2c1)N1CCCCCC1,21.0%,?,?,?,16.9µM*,-9.5%
CCOC(=O)Nc1ccc(NC(=O)c2ccccc2F)cc1,?,3.55µM*,?,?,?,?
COc1ccc2cc3cc(C(=O)NCCCN4CCc5ccccc5C4)sc3nc2c1,?,4.47µM*,?,7.0%,9.53µM*,15.8µM*
Cc1cccc(C(=O)Nc2cccc(OCC(=O)O)c2)c1,-3.9%,-8.4%,-5.8%,0.8%,15.1µM*,·
COc1ccc(CNC(=O)CN2CCN(S(=O)(=O)c3cc(Br)ccc3Br)CC2)cc1OC,-0.4%,-1.4%,-28.7%,1.6%,1.7%,·
COc1ccc(OC)c(NC(=O)COC(=O)c2c3c(nc4ccccc24)CCCC3)c1,-0.4%,-4.3%,11.6µM*,-26.0%,-1.2%,-9.5%
Cc1ccc2nc(/C(C#N)=C\c3ccc(Oc4ccc([N+](=O)[O-])cn4)cc3)[nH]c2c1,0.0%,-4.6%,5.17µM*,-0.7%,-12.4%,-14.2%
Cc1c(N=Cc2nc3ccccc3n2C)c(=O)n(-c2ccccc2)n1C,0.3%,4.5%,?,?,1.51µM*,1.4%
Cc1ccc(C(=O)C(C)OC(=O)Cc2c[nH]c3ccccc23)cc1 (stereo not given),-4.0%,-2.4%,?,0.0%,-10.8%,·
CN(CC(=O)NC1CC1)S(=O)(=O)c1cc(Cl)ccc1Cl,3.6%,-0.9%,-2.4%,2.9%,-1.0%,·
O=C(c1ccc2c(c1)OCCO2)N1CCCCC1,17.5%[46.1 µM],13.0%[46.1 µM],0.9%,2.1%,1.4%,2.8%
NC(=O)Nc1ccccc1C(=O)Nc1ccc2ccccc2c1,3.2%,19.5%,6.1%,-0.1%,-14.2%,·
COc1ccc(OC(=O)c2c(C)nn(-c3ccccc3)c2C)cc1,?,?,?,?,15.1µM*,·
Cc1ccc(NC(=O)CSc2nnc(CN3CCOCC3)n2C)cc1C,-1.5%,-3.9%,1.7%,-0.6%,-3.1%,-42.9%
CCOC(=O)C1=C(C)NC(C)=C(C(=O)OCC)C1c1ccc(O)cc1,0.3%,11.8%,1.6%,14.4%,2.7%,12.6µM*
CCOC(=O)c1csc(NC(=O)c2cc(=O)c3ccccc3o2)n1,15.6%,?,?,10.1%,15.1µM*,23.2%
SMILES,NPC1 promoter act,Rab9 prom act,ELG1 repair inh,ELG1 genotox,FLuc modulator,SMN2 splice up
C=CCOC(=O)C(=O)/C=C/c1csc2ccccc12,-0.8%,0.9%,?,?,26.9µM*,·
COc1ccccc1N1CCN(c2cc(N3CCCC3)nc(C)n2)CC1,-5.9%,-4.6%,?,-5.3%,6.6%,-40.4%
COc1cccc(NC(=O)c2ccccc2NC(=O)c2ccncc2)c1,·,·,?,-0.6%,·,·
O=C(CCCN1C(=O)/C(=C\c2cccs2)SC1=S)NNC(=O)c1ccncc1,-1.3%,5.3%,1.0%,-2.0%,1.9%,13.6%
CC1(C)CC(=O)C(N=Nc2c(Cl)cc(Cl)cc2Cl)=C(O)C1,9.0%,-1.1%,?,13.6%,?,-10.6%
COc1ccc(S(=O)(=O)NC2(C(F)(F)F)NC(=O)N(CCc3ccc(OC)c(OC)c3)C2=O)cc1 (stereo not given),0.5%,-1.6%,14.2%,1.8%,0.6%,2.5%
CS(=O)(=O)N(CC(=O)NCCC1=CCCCC1)c1cccc([N+](=O)[O-])c1,-0.1%,-8.2%,-10.8%,-7.2%,1.0%,-19.1%
COC(=O)c1cc(NC(=O)CSc2ncn[nH]2)ccc1Cl,-1.8%,6.2%,-1.5%,-1.8%,0.3%,·
Cc1nnc(SCC(=O)c2cc(C)n(C3CC3)c2C)s1,2.24µM*,2µM*,?,?,12µM*,25.1µM*
COc1ccc(CCNC(=O)COC(=O)Cc2cccc3ccccc23)cc1,-0.4%,-8.5%,4.1%,-3.2%,-1.5%,·
COc1ccc(-c2cc(=O)c3c(O)cc(O)cc3o2)cc1,?,3.16µM*,?,?,1.9µM*,?
CCOc1cc(NC(=S)Nc2ccccc2)c(OCC)cc1NC(=O)c1ccc(OC)cc1,-4.4%,-2.3%,?,-7.3%,3.9%,-19.4%
O=C(/C=C/Nc1ccc(F)cc1)c1ccc(Br)cc1,2µM*,1.41µM*,?,?,2.13µM*,12.6µM*
Cc1ccc(Oc2ncccc2NC(=O)CC2(CC(=O)O)CCCC2)c2c1CCC2,0.7%,0.4%,10.6%,0.7%,0.4%,·
CC1(C)CC(=O)C(N=Nc2ccc(OC(F)F)cc2)=C(O)C1,-0.6%,3.0%,?,?,16.9µM*,-15.5%
COC(=O)c1ccc2c(=O)n(-c3ccccc3F)c(=S)[nH]c2c1,-2.7%,16.1%,18.3µM*,-2.3%,-9.5%,-54.7%
COc1cccc(/C=N/NC(=S)Nc2cccc(C(=O)O)c2)c1,2µM*,3.16µM*,?,1.4%,1.69µM*,14.1µM*
Cc1nn(Cc2ccccc2)c(Cl)c1C(=O)NC(C)(C)C,-0.8%,-1.7%,-0.1%,-1.9%,1.6%,0.1%
